Results taken from PubChem BioAssay (NCATS).
Inconclusive results are not listed. Entries that show only a call come without a potency. Active and inactive are the calls of the source. The call rests on the fitted dose curve; in most records, active means well fitted curve in the direction sought with a large enough effect; inconclusive means small, poorly fitted or top-dose-only effect, or another doubt; inactive means no such curve, though single readings can be large; an effect the other way counts as inactive or inconclusive.

Assays:
[1] = target: Calcium and integrin-binding protein 1 (Homo sapiens) (UniProt Q99828); assay: Primary qHTS for Identification of Calcium Integrin Binding Protein 1 (CIB1) Competitor (AID 1508620);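 further: GST tagged CIB1 binding a fluorescein labelled alphaIIb integrin peptide tracer; top concentration of the series differs between compounds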
Calcium and integrin-binding protein 1 (Homo sapiens), sequence (Q99828 whole entry, looked up): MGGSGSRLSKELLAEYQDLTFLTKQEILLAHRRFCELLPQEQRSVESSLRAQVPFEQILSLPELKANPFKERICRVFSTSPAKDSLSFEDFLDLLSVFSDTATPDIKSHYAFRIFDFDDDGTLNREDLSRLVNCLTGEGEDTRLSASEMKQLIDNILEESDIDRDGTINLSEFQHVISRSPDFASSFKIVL
Method in brief: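 Fluorescence polarization competition: GST-tagged CIB1 (1 uM final) preincubated with compound 15 min at room temperature, then FITC-labelled alphaIIb peptide (100 nM final) added. After 15 min at room temperature, polarization read at Ex 480/Em 540.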

[2] = Primary qHTS for small molecule stabilizers of the endoplasmic reticulum resident proteome: Secreted ER Calcium Modulated Protein (SERCaMP) assay (AID 1508630)
Method in brief: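 The SH-SY5Y reporter protocol was run at 3 concentrations up to 38.3 uM (primary) or 11 concentrations (follow-up): 16 h compound, 100 nM thapsigargin for 4 h, then extracellular luciferase luminescence.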

| Structure (SMILES) | outcome [1] | Potency [2] |
| --- | --- | --- |
| CCCS(=O)(=O)Nc1ccc(F)c(C(=O)c2c[nH]c3ncc(Cl)cc23)c1F | inactive | inactive |
| Cc1cc(-c2ccc(CC(=O)Nc3ccc(-c4cccnc4)cc3)cc2)ccn1 | inactive | inactive |
| CCOc1ccc(Cc2cc([C@@H]3O[C@H](CO)[C@@H](O)[C@H](O)[C@@H]3O)ccc2Cl)cc1 | – | inactive |
| O=C(NOC[C@H](O)CO)c1ccc(F)c(F)c1Nc1ccc(I)cc1F | inactive | inactive |
| COCCNCCCn1c(C(=O)CF)c(-c2ccc(C)cc2)c2c(N)ncnc21 | – | inactive |
| C[C@@H]1CN(Cc2ccc(F)cc2)[C@@H](C)CN1C(=O)c1cc2c(C(=O)C(=O)N(C)C)cn(C)c2cc1Cl | inactive | inactive |
| CC(C=CC1=C(C)CCCC1(C)C)=CC=CC(C)=CC(=O)O | – | inactive |
